PubChem BioAssay AID1259417 (TB Discovery Research, Infectious Disease Research Institute, 2018)
Among all 1,100 compounds or so, about 760 (69%) were called active. No rule for the calls is given here. The set was probably picked from earlier hits. The list shows a part of the results.

Assay: M. tuberculosis growth inhibition, HTS (AID 1259417);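 also: bacteria grown with compound for 5 days at 37 °C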
Settings: stronger effect = higher value, concentration not given here
[1] = M. tuberculosis DsRed fluorescence growth inhibition
[2] = M. tuberculosis growth inhibition

Row | SMILES | inhibition [1] | inhibition [2] [%]
1 | O=C(CC(SCc1ccco1)c1cccc([N+](=O)[O-])c1)c1ccco1 (configuration not stated) | 96.9% (active) | 97.7
2 | CCOC(=O)C1=C(C)N(c2ccc(Br)cc2)C(=O)C1 | 6.73% (inactive) | 8.65
3 | COc1ccc(-c2nnc(SCC(=O)Nc3ccc([N+](=O)[O-])cc3)o2)cc1 | 23.1% (active) | 88.8
4 | c1c2c(cc3sc(N4CCCC4)nc13)OCO2 | 100% (active) | 99.8
5 | COc1ccc(-c2cc(C(=O)NN=CC=Cc3ccccc3OC)[nH]n2)cc1 | 9.99% (active) | 65
6 | COc1ccccc1-c1nnc(Nc2nc3c(F)cccc3s2)o1 | 30.8% (active) | 84.8
7 | O=C(Nc1ccc(Cl)cc1C(F)(F)F)c1ccc([N+](=O)[O-])o1 | 60.7% (active) | 58.1
8 | CCCC(=O)Nc1cccc(-c2nc3ccccc3c(=O)o2)c1 | 29.1% (active) | 52
9 | Cc1ccc(CSc2nnc(CCCCCNC(=O)OC(C)(C)C)o2)cc1 | 30.6% (active) | 36.2
10 | Clc1ccc(Nc2nc(-c3ccccn3)cs2)nc1 | 101% (active) | 101
11 | O=C(CSc1ccc(Br)cc1)Nc1cccc(Cl)c1 | 7.93% (inactive) | 16.8
12 | O=C(NCCC12CC3CC(CC(C3)C1)C2)c1ccc(Br)cc1 | 98.8% (active) | 94.1
13 | Cc1ccc(-c2csc(Nc3ccc(C(=O)O)c(O)c3)n2)cc1 | 94.8% (active) | 94.9
14 | O=S1(=O)C=C(Sc2nnc(-c3ccccc3)o2)c2ccccc21 | 100% (active) | 101
15 | Cc1ccc(OCC(O)CN2CCN(CC(O)COc3ccc(C)cc3C)CC2)c(C)c1 (configuration not stated) | 6.73% (active) | 45.2
16 | COc1ccc(Cl)c2sc(N(CCCn3ccnc3)C(=O)c3cccs3)nc12 | 59.9% (active) | 61.3
17 | CCOC(=O)c1c(C)n(C)c2ccc(OC(C)C(=O)OC)cc12 (configuration not stated) | 3.6% (inactive) | 19.3
18 | Cc1ccc(C(=O)Nc2ccc([N+](=O)[O-])cc2C)cc1I | 97.4% (active) | 83.2
19 | Clc1ccc(C2=CC(c3ccc(Cl)cc3)n3nnnc3N2)cc1 (configuration not stated) | 43.4% (active) | 39.3
20 | O=c1oc2ccccc2nc1/C=C(O)/C=C\c1ccccc1 | 99.1% (active) | 98.9
21 | CCCc1cc(-c2nc(-c3ccc(Br)cc3)cs2)ccn1 | 98.5% (active) | 100
22 | Cc1ccc(Nc2nc(NCc3ccco3)c3ccccc3n2)cc1 | 69% (active) | 45.4
23 | CS(=O)(=O)Cc1nc2ccccc2oc1=O | 99.8% (active) | 99.5
24 | O=C(CSc1nc2ccccc2c(=O)[nH]1)NCc1ccccc1 | 101% (active) | 100
25 | Cc1c(OC(=O)c2ccccc2Cl)ccc2c1CCCC2 | 7.92% (inactive) | 16.4
26 | COC(=O)COc1ccc(NC(=O)COc2ccc(C(C)(C)C)cc2)cc1 | 98.8% (active) | 99.4
